# Assay outcomes: PubChem BioAssay, National Center for Advancing Translational Sciences (NCATS)
# This is a sample that favours compounds with a hit; in the whole collection about 3.6% have one here.
# LDHA block = inhibitors of human lactate dehydrogenase A. purified LDHA, NADH/diaphorase-resazurin fluorescence; active compounds read low. activity change, % (values are at about 110 or 230 µM). hit rate 0.15% among 480,000. AID 1347041; in the data active = activity change below about -30%;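 also: plate controls were DMSO wells for no effect and wells without enzyme for full effect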
#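 Human LDH5 at 2 nM final in Tris HCl pH 7.4 with 0.06 mM NADH and 0.2 mM pyruvate, reacted 5 minutes at room temperature. Remaining NADH coupled via diaphorase/resazurin; resorufin fluorescence read at 0 and 20 minutes, normalized to enzyme-free and DMSO wells.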
# D1 potentiator = enhances dopamine response at the human D1 receptor; potentiation, % at 10 µM; HEK293 TREx D1 cells, calcium flux, dopamine EC20 potentiation; hit rate 0.036% among 360,000; P21728; in the data active = potentiation above about 30%; also: 0% is about no effect
# D1 antagonist = human D1 dopamine receptor antagonism; P21728; HEK293 TREx D1 cells, calcium flux, dopamine EC80; active compounds read low; activity change, negative = inhibition, % at 10 µM; hit rate 3.2% among 360,000; AID 504652; in the data active = activity change below about -30%; also: % is scaled to controls: 0 for no effect and ±100 for the full control effect
#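 After overnight tetracycline induction at 30 C, force-coupled D1 HEK293 cells took up a no-wash calcium dye at room temperature. Compounds were added and monitored 180 s, and the response to EC80 dopamine was then recorded.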
# TRHR ag = TRH receptor (human) agonism; P34981; TRHR cells, calcium flux fluo-8, FDSS agonist mode; activation, % at 2 µM; hit rate 0.18% among 360,000; AID 493084; also: 0% is about no effect
# Target sequence (P34981 whole entry, looked up): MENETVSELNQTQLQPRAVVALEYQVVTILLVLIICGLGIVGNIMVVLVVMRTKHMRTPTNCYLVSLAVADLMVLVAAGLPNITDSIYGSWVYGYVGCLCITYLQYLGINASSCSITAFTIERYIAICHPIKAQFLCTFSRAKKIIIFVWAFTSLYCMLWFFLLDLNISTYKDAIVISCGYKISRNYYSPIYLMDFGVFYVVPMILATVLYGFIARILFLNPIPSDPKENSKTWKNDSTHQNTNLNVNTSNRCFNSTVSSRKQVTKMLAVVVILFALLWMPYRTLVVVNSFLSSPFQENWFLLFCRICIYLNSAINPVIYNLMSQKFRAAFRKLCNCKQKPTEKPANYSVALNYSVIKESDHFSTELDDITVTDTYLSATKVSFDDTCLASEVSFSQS
#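 Fluo-8-loaded TRHR cells; 10 s baseline, compound added, kinetic Ca2+ fluorescence read 1/s, agonist mode.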
# D1 agonist = activates the human D1 dopamine receptor; HEK293 T-REx D1 cells, calcium flux, agonist mode; activation, % at 2 µM; hit rate 1% among 360,000; AID 504660; also: 0% is about no effect
#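 Inducible HEK293 T-REx D1 cells, force-coupled to calcium signalling, were plated at 4000 cells/well with tetracycline and held overnight at 30 C. After no-wash calcium dye loading, compound-evoked calcium rise over 180 s flagged agonists.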
# TRHR PAM = TRH receptor (human) allosteric enhancement; TRHR cells, fluo-8 calcium fluorescence, EC20 TRH enhancement; enhancement, % at 2 µM; hit rate 0.66% among 360,000; AID 493056; in the data active = enhancement above about 30%; also: 0% is about no effect
#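 TRHR-expressing cells loaded with fluo-8 calcium dye were read kinetically (ex 480/em 530) during compound addition, then stimulated with an EC20 of TRH (10 nM final). Enhancement of the Gq-mediated intracellular calcium response was scored.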
# The depositor's hits bear a star; x = no result shown. Rule as the data show it, unless noted: active = activation above about 30%; inactive = the rest.
SMILES,LDHA block,D1 potentiator,D1 antagonist,TRHR ag,D1 agonist,TRHR PAM
Cn1cc(C(=O)NCCNC(=O)Cc2ccc(F)cc2)c2ccccc21,-7,x,x,x,x,x
COc1ccccc1OCC(=O)/C=C1/N(C)c2ccccc2C1(C)C,-1,-8,-49*,0,32*,1
COc1cccc(NC(=O)c2sc3nc(C)c(C(=O)Nc4ccc(C)cc4C)c(-c4sccc4C)c3c2N)c1,2,-3,0,4,3,-1
O=C1c2cc(Br)ccc2N(Cc2ccc(Br)cc2)S(=O)(=O)C1c1cc(Cl)c(Cl)cc1[N+](=O)[O-] (stereo not drawn),-43*,x,x,x,x,x
COc1ccc(CCC(=O)NCc2ccc3c(c2)CCN3C(=O)c2ccc(Cl)cc2)cc1,1,-1,-35*,0,-1,-6
CC1=C(C)CC(C(=O)NCCCN2CCCC2=O)C(C(=O)O)C1 (stereo not drawn),-6,-6,-5,0,1,-8
CCOc1ccc(C2c3c(oc4ccccc4c3=O)C(=O)N2c2nnc(C)s2)cc1OC (stereo not drawn),-2,-6,-14,0,0,0
O=C(c1ccc([N+](=O)[O-])cc1)N1CCC(n2nnc3cc(F)ccc32)CC1,-4,4,31,0,0,40*
CC(=O)Nc1ccccc1-c1nc2ccccc2n(C(C)C(=O)Nc2cc(Cl)ccc2C)c1=O (stereo not drawn),0,-1,-5,1,5,-3
O=C(Cn1nc(-c2cccs2)oc1=O)Nc1cccc(Cl)c1,1,x,x,x,x,x
CCC(C)(CNC(=O)c1cc2c(s1)CCC2)N1CCOCC1 (stereo not drawn),6,x,x,x,x,x
N#Cc1ccccc1COC(=O)c1ccc(-c2ccc(C=O)o2)cc1,-1,x,x,x,x,x
NC(=O)c1cc(Cc2ccccc2)sc1NC(=O)c1cccnc1,11,x,x,x,x,x
CCN(c1ccc(OC)cc1)S(=O)(=O)c1ccc(-c2ccc(=O)[nH]n2)o1,0,5,-41*,2,8,1
CC1(C(=O)NCCOc2ccccc2Cl)CC1(Cl)Cl (stereo not drawn),0,-5,-65*,0,1,1
Cn1c(=O)c2c(ncn2CC(=O)N2CC(C(N)=O)Oc3ccccc32)n(C)c1=O (stereo not drawn),2,x,x,x,x,x
O=C(NC(CO)(CO)CO)c1coc(=O)c(Br)c1,-7,9,-3,-1,0,2
CCn1c(SCC(=O)c2[nH]c(C)c(C(C)=O)c2C)nnc1-c1ccccc1,-1,-5,-35*,0,9,-3
O=C(Nc1ccc2c(c1)C(=O)NC2=O)c1cccc(Cl)c1,-3,-6,-33*,-1,-1,-1
COCC1CCCN(Cc2cn(Cc3ccccc3)nc2-c2cc3ccccc3o2)C1 (stereo not drawn),1,3,33,1,9,5
CC1CC(C)CN(CCOCCSc2ccccc2)C1 (stereo not drawn),-20,-13,-38*,0,14,-5
COc1cccc2c(=O)cn[nH]c12,-2,-7,-52*,0,1,2
CC(=O)c1c(C)oc2c(Br)cc(NS(=O)(=O)c3ccc(Cl)c(C)c3)cc12,-21,x,x,x,x,x
N#CC(Cc1cccnc1)C(=O)Nc1ccc(Cl)c(Cl)c1 (stereo not drawn),-3,x,x,x,x,x
N/C(COc1ccccc1)=N\NS(=O)(=O)c1ccccc1,-8,-6,5,0,3,31*
SMILES,LDHA block,D1 potentiator,D1 antagonist,TRHR ag,D1 agonist,TRHR PAM
CCNc1nc(NC(C)(C)C)nc(N(CC)n2cnnc2)n1,-15,x,x,x,x,x
CCONC(=O)C(NC(=O)Cc1ccc2ccccc2c1)C(C)C (stereo not drawn),0,x,x,x,x,x
CCOc1nc2ccccc2nc1N1CCC(C(=O)Nc2ccc(C)c(Cl)c2)CC1,5,x,x,x,x,x
Cc1ccsc1CCN1C(=O)N(c2ccccc2)C(=O)C1CC(=O)Nc1ccc(F)cc1 (stereo not drawn),3,-4,0,2,19,-12
O=C(Nc1ccc(S(=O)(=O)N2CCCCCC2)cc1)c1[nH]ncc1[N+](=O)[O-],x,-6,-34*,0,7,0
COc1ccc(-c2c3c(cc(C)[n+]2[O-])oc2ccc(OC)cc23)cc1,2,2,-30*,0,2,5
CCCCN1C(=O)/C(=C/C=C2\Oc3ccccc3N2CC)SC1=S,0,-6,-30,98*,393*,4
CCCCNC(=O)c1cc2c(=O)n3cccc(C)c3nc2n1C,x,-8,9,0,1,-1
CS(=O)(=O)c1ccc(C(=O)Nc2ccc(N3CCOCC3)cc2)c(Cl)c1,2,-4,9,0,3,-1
O=C(NC1CC1)C1=C[C@@H](c2coc3ccccc3c2=O)C[C@@H](OCc2ccc(CO)cc2)O1,1,5,4,0,34*,0
Cc1cccc(NC(=O)Cc2c(C)nc3nc(-c4cccs4)nn3c2C)c1,-5,x,x,x,x,x
CCc1ccc(NC(=O)c2nc3ccccc3nc2N2CCOCC2)cc1,2,x,x,x,x,x
O=C(NNC(=S)Nc1ccccc1C(F)(F)F)C1CC1,-1,-6,-37*,-1,1,-2
O=S(=O)(c1cnc[nH]1)N1CCCCCC1,0,-3,-45*,0,0,-4
COc1ccc(C2c3c4c(n(C)c3CCN2C)CCN(C)C4c2ccc(OC)cc2)cc1 (stereo not drawn),-9,-2,-31*,2,2,-5
Cc1ccc(-n2nc3c(=O)n(CC(=O)NC(C)C)nc(C)c3c2C)cc1,-3,-2,-35*,-1,1,6
Oc1ccc(-c2cnc3c(Nc4cccc(OC(F)(F)C(F)F)c4)nccn23)cc1,-5,x,x,x,x,x
Cc1ccc(C(O)CNC(=O)Nc2cc(C)ccc2C)cc1 (stereo not drawn),6,x,x,x,x,x
Cc1ccc2c(c1)C1CN(C)CCC1N2C(=O)c1ccc(Cl)c(S(=O)(=O)N2CCOCC2)c1 (stereo not drawn),-8,-5,-45*,1,2,-2
Cc1ccc(C)c(-c2cc(C(=O)Nc3nncs3)c3ccccc3n2)c1,-3,x,x,x,x,x
c1ccc(-c2ccccc2OCCCCn2ccnc2)cc1,-37*,-6,-11,0,12,2
Clc1ccc(OCCCN2CCCCC2)c(Br)c1,-20,-18,-62*,1,14,2
Cn1c(=O)c2c(-c3ccccc3Cl)n(-c3cc(Cl)ccc3O)cc2n(C)c1=O,5,0,5,-1,43*,1
C/C(=N\Nc1ccccc1[N+](=O)[O-])c1ccc(N2CCOCC2)cc1,-6,9,-9,0,2,4
